From PubChem BioAssay (Tox21)
Records with an inconclusive call do not appear. Activity calls are given as the source filed them. The call rests on the fitted dose curve; in most records, active means well fitted curve in the direction sought with a large enough effect in the repeat runs; inconclusive means weak or mixed curves; inactive means no such curve, though single readings can be large; an effect the other way counts as inactive or inconclusive.

Key:
[1] = qHTS RealTime-Glo MT Cell Viability Assay in HepG2 cells - 40 hour (AID 1224870); further: nearly all actives have a fitted effect of over 50% in size
Summary of the method: (§1)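 HepG2 cells (600/well) mixed with RealTime-Glo MT reagent, settled 5 h at 37 C/5% CO2 before compound addition. Nonlytic NanoLuc luminescence from viable-cell prosubstrate reduction read repeatedly during 40 h treatment at 37 C.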

[2] = A CellTox Green Cytotoxicity Assay to monitor cytotoxicity in HEK293 cells - 40 hour (AID 1224871); further: nearly all actives have a fitted effect of over 45% in size
Summary of the method: (§2)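 Cytotoxicity was tracked continuously in HEK293 cells by a DNA-binding dye excluded from viable cells. Compounds were transferred in DMSO 5 h after seeding; fluorescence was recorded at intervals up to 40 h.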

[3] = qHTS RealTime-Glo MT Cell Viability Assay in HEK293 cells - 16 hour (AID 1224872); further: nearly all actives have a fitted effect of over 50% in size; further: potency means the concentration at half of the fitted maximal effect; on activity change, negative = cytotoxicity: top concentration of the series differs between compounds
Summary of the method: (§3)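 HEK293 cells were seeded at 600 cells/well together with NanoLuc luciferase and cell-permeant prosubstrate, preincubated 5 h at 37 C/5% CO2, then given compound in DMSO by pintool. Luminescence from viable-cell prosubstrate reduction was read repeatedly over 40 h.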

[4] = qHTS RealTime-Glo MT Cell Viability Assay in HEK293 cells - 40 hour (AID 1224874); conditions: RealTime-Glo luminescence; max response: stronger effect = lower value; further: nearly all actives have a fitted effect of over 50% in size; further: potency means the concentration at half of the fitted maximal effect
Summary of the method: (§4)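 Nonlytic bioluminescent viability monitoring. HEK293 at 600 cells/well with reagent; 5 h settle; compound transfer by pintool; plates held at 37 C and read at set time points.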

[5] = A CellTox Green Cytotoxicity Assay to monitor cytotoxicity in HEK293 cells - 24 hour (AID 1224875); further: series mostly up to about 77 µM; nearly all actives have a fitted effect of over 45% in size
Summary of the method: as §2

[6] = A CellTox Green Cytotoxicity Assay to monitor cytotoxicity in HepG2 cells - 16 hour (AID 1224876); further: nearly all actives have a fitted effect of over 45% in size
Summary of the method: (§5)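 Real-time, homogeneous cytotoxicity readout: dead-cell DNA staining by CellTox Green in HepG2 monolayers, fluorescence measured at timed intervals up to 40 h of continuous compound exposure.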

[7] = qHTS RealTime-Glo MT Cell Viability Assay in HepG2 cells - 32 hour (AID 1224877); further: nearly all actives have a fitted effect of over 55% in size
Summary of the method: (§6)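 HepG2 cells were seeded at 600 cells/well together with NanoLuc luciferase and a cell-permeant prosubstrate, preincubated 5 h at 37 C/5% CO2, then pin-dosed with compounds in DMSO. Nonlytic luminescence from viable cells was read at each time point.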

[8] = A CellTox Green Cytotoxicity Assay to monitor cytotoxicity in HepG2 cells - 24 hour (AID 1224878); further: nearly all actives have a fitted effect of over 45% in size
Summary of the method: as §5

[9] = A CellTox Green Cytotoxicity Assay to monitor cytotoxicity in HepG2 cells - 40 hour (AID 1224879); further: nearly all actives have a fitted effect of over 40% in size; further: potency means the concentration at half of the fitted maximal effect
Summary of the method: as §5

[10] = qHTS RealTime-Glo MT Cell Viability Assay in HEK293 cells - 0 hour (AID 1224880)
Summary of the method: as §4

[11] = A CellTox Green Cytotoxicity Assay to monitor cytotoxicity in HEK293 cells - 32 hour (AID 1224881); further: nearly all actives have a fitted effect of over 40% in size
Summary of the method: as §2

[12] = A CellTox Green Cytotoxicity Assay to monitor cytotoxicity in HepG2 cells - 0 hour (AID 1224882); further: nearly all actives have a fitted effect of over 35% in size
Summary of the method: as §5

[13] = A CellTox Green Cytotoxicity Assay to monitor cytotoxicity in HEK293 cells - 8 hour (AID 1224884); further: nearly all actives have a fitted effect of over 35% in size
Summary of the method: as §2

[14] = qHTS RealTime-Glo MT Cell Viability Assay in HepG2 cells - 16 hour (AID 1224885); further: nearly all actives have a fitted effect of over 50% in size
Summary of the method: as §6

[15] = qHTS RealTime-Glo MT Cell Viability Assay in HEK293 cells - 24 hour (AID 1224886); further: nearly all actives have a fitted effect of over 50% in size; further: potency means the concentration at half of the fitted maximal effect; on activity change, negative = cytotoxicity: top concentration of the series differs between compounds
Summary of the method: as §3

[16] = qHTS RealTime-Glo MT Cell Viability Assay in HEK293 cells - 8 hour (AID 1224887); further: nearly all actives have a fitted effect of over 50% in size; further: potency means the concentration at half of the fitted maximal effect; on activity change, negative = cytotoxicity: top concentration of the series differs between compounds
Summary of the method: as §4

[17] = A CellTox Green Cytotoxicity Assay to monitor cytotoxicity in HEK293 cells - 16 hour (AID 1224888); further: nearly all actives have a fitted effect of over 35% in size
Summary of the method: as §2

[18] = qHTS RealTime-Glo MT Cell Viability Assay in HepG2 cells - 0 hour (AID 1224889); further: nearly all actives have a fitted effect of over 50% in size
Summary of the method: as §6

[19] = qHTS RealTime-Glo MT Cell Viability Assay in HepG2 cells - 8 hour (AID 1224873); further: nearly all actives have a fitted effect of over 55% in size
Summary of the method: as §1

[20] = A CellTox Green Cytotoxicity Assay to monitor cytotoxicity in HepG2 cells - 32 hour (AID 1224883); further: nearly all actives have a fitted effect of over 50% in size
Summary of the method: as §5
On the % scale 0 is the no-effect control and ±100 the full control effect.

O=C(Cl)CCl
inactive: Potency [1] | Potency [2] | Potency [3] | max response [4] 0.179% | Potency [5] | Potency [6] | Potency [7] | Potency [8] | Potency [9] | outcome [10] | Potency [11] | outcome [12] | Potency [13] | Potency [14] | Potency [15] | Potency [16] | Potency [17] | outcome [18]

C=CCCC#N
inactive: Potency [1] | Potency [2] | Potency [3] | outcome [19] | max response [4] 6.33% | Potency [5] | Potency [6] | Potency [9] | outcome [10] | Potency [11] | outcome [12] | Potency [20] | Potency [13] | Potency [14] | Potency [15] | Potency [16] | Potency [17] | outcome [18]

COC(=O)c1ccccc1CS(=O)(=O)NC(=O)Nc1nc(OC)cc(OC)n1
inactive: Potency [1] | Potency [2] | Potency [3] | outcome [19] | max response [4] 1.53% | Potency [5] | Potency [6] | Potency [8] | Potency [9] | outcome [10] | Potency [11] | Potency [20] | Potency [13] | Potency [15] | Potency [16] | Potency [17] | outcome [18]

CC(C)(O)C(Cl)(Cl)Cl
inactive: Potency [1] | Potency [2] | Potency [3] | max response [4] 4.01% | Potency [5] | Potency [6] | Potency [7] | Potency [8] | Potency [9] | outcome [10] | Potency [11] | outcome [12] | Potency [20] | Potency [13] | Potency [14] | Potency [15] | Potency [16] | Potency [17] | outcome [18]

CC(O)CCl (centres undefined)
inactive: Potency [1] | Potency [2] | Potency [3] | outcome [19] | max response [4] 1.35% | Potency [5] | Potency [6] | Potency [8] | Potency [9] | outcome [10] | outcome [12] | Potency [13] | Potency [14] | Potency [15] | Potency [16] | Potency [17] | outcome [18]

Brc1c(Br)c(Br)c(Br)c(Br)c1Br
inactive: activity change, negative = cytotoxic [1] -3.64% [at 6.97 µM] | cytotoxicity increase [2] 4.32% [at 6.97 µM] | viability change, negative = cytotoxic [19] -1.77% [at 6.97 µM] | max response [4] 23.1% | activity change [5] 5.24% [at 6.97 µM, stronger effect = higher value] | cytotoxicity increase [6] -7.6% [at 6.97 µM] | activity change, negative = cytotoxic [7] -8.23% [at 6.97 µM] | cytotoxicity [8] -0.215% [at 6.97 µM] | cytotoxicity increase [9] -0.0521% [at 6.97 µM] | activity change, negative = cytotoxicity [10] 0% [at 6.97 µM] | cytotoxicity increase [11] 4.45% [at 6.97 µM] | cytotoxicity [12] 0.332% [at 6.97 µM] | cytotoxicity increase [20] 0.204% [at 6.97 µM] | cytotoxicity increase [13] 12.9% [at 6.97 µM] | activity change [17] 4.52% [at 6.97 µM, stronger effect = higher value] | activity change, negative = cytotoxicity [18] 0.505% [at 6.97 µM]

O=P(O)(O)CN(CP(=O)(O)O)CP(=O)(O)O
inactive: Potency [1] | cytotoxicity increase [2] 32.5% [at 15.8 µM] | outcome [19] | activity change [5] 29.5% [at 15.8 µM, stronger effect = higher value] | Potency [6] | Potency [7] | Potency [8] | Potency [9] | cytotoxicity increase [11] 21.6% [at 15.8 µM] | outcome [12] | Potency [20] | cytotoxicity increase [13] 30% [at 15.8 µM] | Potency [14] | activity change [17] 27.1% [at 15.8 µM, stronger effect = higher value] | outcome [18]

CC1NCCOC1c1ccccc1 (centres undefined)
inactive: Potency [1] | Potency [2] | Potency [3] | max response [4] 4.25% | Potency [5] | Potency [6] | Potency [7] | Potency [8] | Potency [9] | outcome [10] | outcome [12] | Potency [20] | Potency [13] | Potency [15] | Potency [16] | Potency [17] | outcome [18]

Clc1cc2c(cc1Cl)Oc1cc(Cl)c(Cl)cc1O2
inactive: activity change, negative = cytotoxic [1] -10.5% [at 0.29 µM] | cytotoxicity increase [2] -35.9% [at 0.29 µM] | viability change, negative = cytotoxic [19] 0.0568% [at 0.29 µM] | activity change [5] -30.3% [at 0.29 µM, stronger effect = higher value] | cytotoxicity increase [6] -1.02% [at 0.29 µM] | activity change, negative = cytotoxic [7] 1.14% [at 0.29 µM] | activity change, negative = cytotoxicity [10] -12.5% [at 0.29 µM] | cytotoxicity increase [11] -34% [at 0.29 µM] | cytotoxicity [12] -1.33% [at 0.29 µM] | cytotoxicity increase [20] 4.82% [at 0.29 µM] | cytotoxicity increase [13] -18.7% [at 0.29 µM] | activity change, negative = cytotoxic [14] 2.3% [at 0.29 µM] | activity change [17] -25.8% [at 0.29 µM, stronger effect = higher value] | activity change, negative = cytotoxicity [18] 7.93% [at 0.29 µM]
active: Potency [9] 0.0268 µM

CC[C@@H](CO)NC(=O)[C@@H]1C=C2c3cccc4c3c(cn4C)C[C@H]2N(C)C1
inactive: Potency [1] | Potency [2] | Potency [3] | max response [4] -3.36% | Potency [5] | Potency [6] | Potency [7] | Potency [9] | outcome [10] | Potency [11] | outcome [12] | Potency [20] | Potency [13] | Potency [16] | Potency [17] | outcome [18]

CC(Cc1ccccc1)NCCn1cnc2c1c(=O)n(C)c(=O)n2C (centres undefined)
active: Potency [3] 15.3 µM | Potency [4] 24.2 µM | Potency [15] 21.6 µM | Potency [16] 24.2 µM
inactive: Potency [1] | Potency [2] | Potency [5] | Potency [6] | Potency [7] | Potency [8] | Potency [9] | outcome [10] | outcome [12] | Potency [20] | Potency [13] | Potency [14] | Potency [17] | outcome [18]

C=C1CC[C@@]2(O)[C@H]3Cc4ccc(O)c5c4[C@@]2(CCN3CC2CC2)[C@H]1O5
inactive: Potency [1] | Potency [3] | outcome [19] | max response [4] 9.06% | Potency [5] | Potency [6] | Potency [7] | Potency [8] | Potency [9] | outcome [10] | Potency [11] | outcome [12] | Potency [20] | Potency [13] | Potency [14] | Potency [15] | Potency [16] | outcome [18]

CCN(CC)C1CCCCC1
inactive: Potency [1] | Potency [2] | Potency [3] | max response [4] 2.39% | Potency [5] | Potency [6] | Potency [8] | Potency [9] | outcome [10] | Potency [11] | outcome [12] | Potency [20] | Potency [13] | Potency [14] | Potency [15] | Potency [16] | Potency [17] | outcome [18]

CON(C)C(=O)Nc1ccc(Br)cc1
inactive: Potency [1] | Potency [2] | Potency [3] | max response [4] -9.38% | Potency [5] | Potency [6] | Potency [8] | Potency [9] | outcome [10] | Potency [11] | outcome [12] | Potency [20] | Potency [13] | Potency [14] | Potency [16] | Potency [17] | outcome [18]
